Our source for the outcome and AC50 values is PubChem BioAssay (EPA / NIEHS).

The target of experiment [1] is Peroxisome proliferator-activated receptor gamma (Homo sapiens) (UniProt P37231). Description: ATG_hPPARg_XSP1: Attagene TRANS-FACTORIAL Multi-Species (XSP1) HepG2 Assay for human Peroxisome Proliferator-activated Receptor gamma (PPARg) (AID 2283800). A digest of the protocol: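 HepG2 cells transiently transfected with GAL4-UAS reporter units carrying chimeric NR-Gal4 proteins; 3 nM 6-alpha-fluorotestosterone present. After 24 h dosing, reporter mRNA quantified by RT-PCR and capillary electrophoresis; gain of signal relative to DMSO.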
Chain of Peroxisome proliferator-activated receptor gamma (Homo sapiens) (P37231 whole entry, looked up, the tested form may be a part): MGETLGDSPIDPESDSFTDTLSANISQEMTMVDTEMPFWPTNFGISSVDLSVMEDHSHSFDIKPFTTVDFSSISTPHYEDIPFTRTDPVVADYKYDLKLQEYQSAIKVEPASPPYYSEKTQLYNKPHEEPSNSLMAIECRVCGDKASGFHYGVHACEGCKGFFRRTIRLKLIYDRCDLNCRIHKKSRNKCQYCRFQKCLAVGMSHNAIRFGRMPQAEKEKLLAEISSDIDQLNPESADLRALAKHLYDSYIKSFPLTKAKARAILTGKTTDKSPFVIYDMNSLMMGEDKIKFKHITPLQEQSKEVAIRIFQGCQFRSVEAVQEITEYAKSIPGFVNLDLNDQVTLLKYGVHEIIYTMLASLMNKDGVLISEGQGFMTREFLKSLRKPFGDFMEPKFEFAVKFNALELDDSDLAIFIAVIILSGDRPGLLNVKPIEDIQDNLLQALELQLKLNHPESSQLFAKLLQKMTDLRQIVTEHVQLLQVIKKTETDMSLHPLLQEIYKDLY

For experiment [2], the target named is Nuclear receptor subfamily 1 group I member 2 (Mus musculus) (UniProt O54915). Description: ATG_mPXR_XSP1: Attagene TRANS-FACTORIAL Multi-Species (XSP1) HepG2 Assay for mouse Pregnane X Receptor (PXR) (AID 2283803). A digest of the protocol: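 Transiently transfected HepG2 cells expressing a receptor-Gal4 chimera drive a GAL4-UAS reporter; 3 nM 6-alpha-fluorotestosterone included. Reporter mRNA read 24 h post-dose by RT-PCR and capillary electrophoresis; gain of signal relative to DMSO.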
Chain of Nuclear receptor subfamily 1 group I member 2 (Mus musculus) (O54915 whole entry, looked up, the tested form may be a part): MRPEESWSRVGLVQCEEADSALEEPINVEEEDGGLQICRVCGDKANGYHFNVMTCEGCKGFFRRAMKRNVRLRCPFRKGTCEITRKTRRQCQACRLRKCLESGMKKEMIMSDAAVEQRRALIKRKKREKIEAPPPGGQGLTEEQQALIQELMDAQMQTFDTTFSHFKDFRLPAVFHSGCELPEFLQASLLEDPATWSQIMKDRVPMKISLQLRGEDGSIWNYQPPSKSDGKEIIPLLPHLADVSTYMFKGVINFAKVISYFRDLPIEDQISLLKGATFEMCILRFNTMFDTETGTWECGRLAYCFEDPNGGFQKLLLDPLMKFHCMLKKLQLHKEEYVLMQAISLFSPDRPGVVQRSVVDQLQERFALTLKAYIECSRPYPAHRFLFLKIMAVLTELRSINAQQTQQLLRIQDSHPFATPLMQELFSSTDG

Experiment [3] has as its target human Thyroid hormone Receptor alpha (TRa), THRA (gene 7067) (UniProt P10827). Description: ATG_hTRa_XSP1: Attagene TRANS-FACTORIAL Multi-Species (XSP1) HepG2 Assay for human Thyroid hormone Receptor alpha (TRa) (AID 2283805). The essentials: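 HepG2 cells transiently transfected with GAL4-UAS reporter units expressing chimeric NR-Gal4 proteins, dosed 24 hours with 3 nM 6-alpha-fluorotestosterone present. Reporter mRNA measured by RT-PCR and capillary electrophoresis; gain of signal fitted versus DMSO.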

In experiment [4] the test system is turtle Thyroid Hormone Receptor, alpha (TRa), gene 101949057. Description: ATG_trTRa_XSP1: Attagene TRANS-FACTORIAL Multi-Species (XSP1) HepG2 Assay for turtle Thyroid Hormone Receptor, alpha (TRa) (AID 2283806). A digest of the protocol:
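HepG2 cells transiently transfected with GAL4-UAS reporter units and chimeric receptor-Gal4 constructs, with 3 nM 6-alpha-fluorotestosterone present. Reporter mRNA was quantified 24 h after dosing by RT-PCR, 6-FAM labelling and capillary electrophoresis; gain of signal versus DMSO.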

In experiment [5] the target is zebrafish Thyroid Hormone Receptor alpha (TRa), thraa (gene 30670) (UniProt Q98867). Description: ATG_zfTRa_XSP1: Attagene TRANS-FACTORIAL Multi-Species (XSP1) HepG2 Assay for zebrafish Thyroid Hormone Receptor alpha (TRa) (AID 2283807). The essentials:
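HepG2 cells transiently transfected with GAL4-UAS reporter units including a zebrafish TRa–Gal4 chimera, dosed 24 h with 3 nM 6-alpha-fluorotestosterone present. Reporter mRNA quantified by RT-PCR and capillary electrophoresis; gain versus DMSO.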

The target in experiment [6] is human Thyroid hormone Receptor beta (TRb), THRB (gene 7068) (UniProt P10828). Description: ATG_hTRb_XSP1: Attagene TRANS-FACTORIAL Multi-Species (XSP1) HepG2 Assay for human Thyroid hormone Receptor beta (TRb) (AID 2283808). A digest of the protocol: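 HepG2 cells transiently transfected with reporter units driving GAL4-UAS reporters for chimeric NR-Gal4 proteins; 24 h chemical exposure with 3 nM 6-alpha-fluorotestosterone present. Reporter mRNA quantified by RT-PCR and capillary electrophoresis, gain of signal versus DMSO.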
Chain of human Thyroid hormone Receptor beta (TRb), THRB (gene 7068) (P10828 whole entry, looked up, the tested form may be a part): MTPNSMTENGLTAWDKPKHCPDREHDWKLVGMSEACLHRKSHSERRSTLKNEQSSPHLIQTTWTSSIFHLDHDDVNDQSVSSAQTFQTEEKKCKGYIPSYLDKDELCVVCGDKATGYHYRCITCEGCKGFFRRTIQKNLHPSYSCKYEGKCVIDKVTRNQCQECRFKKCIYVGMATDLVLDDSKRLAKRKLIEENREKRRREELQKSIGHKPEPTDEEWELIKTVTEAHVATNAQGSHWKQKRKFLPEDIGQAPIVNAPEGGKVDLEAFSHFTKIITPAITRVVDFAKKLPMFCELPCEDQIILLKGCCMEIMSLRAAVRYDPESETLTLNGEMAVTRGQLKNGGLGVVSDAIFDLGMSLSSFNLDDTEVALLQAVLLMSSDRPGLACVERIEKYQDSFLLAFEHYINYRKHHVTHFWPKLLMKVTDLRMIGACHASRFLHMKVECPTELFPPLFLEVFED

Experiment [7] addresses zebrafish Thyroid Hormone Receptor beta (TRb), thrb (gene 30607) (UniProt Q9PVE4). The experiment is described as follows: ATG_zfTRb_XSP1: Attagene TRANS-FACTORIAL Multi-Species (XSP1) HepG2 Assay for zebrafish Thyroid Hormone Receptor beta (TRb) (AID 2283809). The essentials:
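HepG2 cells transiently transfected with multiplexed GAL4-UAS reporter units expressing chimeric zebrafish TRb–Gal4. Dosed 24 h with 3 nM 6-alpha-fluorotestosterone present; reporter mRNA measured by RT-PCR, HpaI digestion and capillary electrophoresis; gain of signal versus DMSO.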

The nature of experiment [8]: ATG_XTT_Cytotoxicity_XSP1: Cytotoxicity Assessment in the Attagene TRANS-FACTORIAL Multi-Species (XSP1) HepG2 Assay (AID 2283810). A digest of the protocol: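 XTT viability readout taken at 24 hours post-dosing in HepG2 liver cells co-treated with 3 nM 6-alpha-fluorotestosterone. Signal loss relative to DMSO controls reflects cytotoxicity.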
Experiment [9] in a line: ATG_M_06_XSP2: Attagene TRANS-FACTORIAL Multi-Species (XSP2) HepG2 Assay for M06 Transcription Factor (Internal Marker) (AID 2283811).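 Also: hits are increases in signal above the DMSO baseline.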 The essentials:
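HepG2 cells transiently transfected with GAL4-UAS multiple reporter units, medium containing 3 nM 6-alpha-fluorotestosterone and 1.5 nM norgestrel; reporter mRNA measured 24 hours post-dosing by RT-PCR and capillary electrophoresis. Internal background marker, gain of signal vs DMSO.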

The test system of experiment [10] is turtle Estrogen Receptor (ERa), gene 101933533. The experiment is described as follows: ATG_trERa_XSP2: Attagene TRANS-FACTORIAL Multi-Species (XSP2) HepG2 Assay for turtle Estrogen Receptor (ERa) (AID 2283812).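 Also: human HepG2 liver cells transiently expressing turtle ERa-Gal4 chimeric receptor; actives raise reporter signal above DMSO so AC50 reflects agonist activity.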 The essentials: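 HepG2 cells transiently transfected with GAL4-UAS reporter units expressing turtle ERa-Gal4 chimera. Reporter mRNA measured after 24 h dosing by RT-PCR, fluorescent labelling and capillary electrophoresis; gain of signal fitted versus DMSO.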

Results filed as inconclusive are left out. Active and inactive are the calls of the source. The calls were made as follows: active = hit-call score of the fitted dose curve at least 0.9, where 1 is the maximum; inconclusive = response in the unintended direction; inactive = score below 0.9.

Chain of zebrafish Thyroid Hormone Receptor alpha (TRa), thraa (gene 30670) (Q98867 whole entry, looked up, the tested form may be a part): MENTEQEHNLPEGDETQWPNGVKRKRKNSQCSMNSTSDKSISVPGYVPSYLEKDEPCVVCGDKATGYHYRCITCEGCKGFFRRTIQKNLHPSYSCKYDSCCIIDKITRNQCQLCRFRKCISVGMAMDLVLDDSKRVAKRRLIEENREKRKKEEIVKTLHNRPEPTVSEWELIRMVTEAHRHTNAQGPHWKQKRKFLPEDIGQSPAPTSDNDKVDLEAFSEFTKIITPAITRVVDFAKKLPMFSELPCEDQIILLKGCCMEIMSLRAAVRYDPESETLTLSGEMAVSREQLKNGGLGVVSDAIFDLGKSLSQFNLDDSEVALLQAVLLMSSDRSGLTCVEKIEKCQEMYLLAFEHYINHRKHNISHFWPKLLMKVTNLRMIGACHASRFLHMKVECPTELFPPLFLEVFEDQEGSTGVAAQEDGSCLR
Chain of zebrafish Thyroid Hormone Receptor beta (TRb), thrb (gene 30607) (Q9PVE4 whole entry, looked up, the tested form may be a part): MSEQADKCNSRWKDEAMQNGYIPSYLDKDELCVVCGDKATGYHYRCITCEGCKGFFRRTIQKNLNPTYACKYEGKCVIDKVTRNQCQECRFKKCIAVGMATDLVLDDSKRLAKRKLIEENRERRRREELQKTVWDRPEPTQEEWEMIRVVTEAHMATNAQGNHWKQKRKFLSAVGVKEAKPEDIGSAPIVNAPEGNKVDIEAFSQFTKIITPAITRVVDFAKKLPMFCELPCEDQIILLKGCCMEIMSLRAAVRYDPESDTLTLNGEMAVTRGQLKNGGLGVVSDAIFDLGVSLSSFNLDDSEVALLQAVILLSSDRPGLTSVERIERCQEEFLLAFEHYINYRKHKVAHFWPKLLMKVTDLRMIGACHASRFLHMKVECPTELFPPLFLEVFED
Chain of human Thyroid hormone Receptor alpha (TRa), THRA (gene 7067) (P10827 whole entry, looked up, the tested form may be a part): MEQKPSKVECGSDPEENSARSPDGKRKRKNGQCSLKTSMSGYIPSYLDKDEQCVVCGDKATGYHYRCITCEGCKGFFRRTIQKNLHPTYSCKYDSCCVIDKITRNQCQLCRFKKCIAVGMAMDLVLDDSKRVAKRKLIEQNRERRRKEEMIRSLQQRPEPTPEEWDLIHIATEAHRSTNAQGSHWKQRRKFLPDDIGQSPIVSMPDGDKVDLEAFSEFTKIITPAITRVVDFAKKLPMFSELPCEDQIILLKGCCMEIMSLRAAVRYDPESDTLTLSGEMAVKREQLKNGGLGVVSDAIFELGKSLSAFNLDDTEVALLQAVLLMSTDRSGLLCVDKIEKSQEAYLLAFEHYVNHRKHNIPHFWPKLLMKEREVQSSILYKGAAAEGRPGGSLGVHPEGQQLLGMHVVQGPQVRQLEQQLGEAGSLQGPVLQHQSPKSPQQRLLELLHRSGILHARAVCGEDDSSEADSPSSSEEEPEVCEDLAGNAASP

As usually defined, the AC50 is the midpoint of the concentration-response curve, whichever way the signal moves. With `C[C@]12CC[C@@H]3c4ccc(O)cc4CC[C@H]3[C@@H]1C[C@@H](O)[C@@H]2O`, the compound was classed as inactive in [1], in [2], in experiment [3], in experiment [4], in experiment [5] and in experiment [6]. Besides, the compound was classed as inactive in experiment [7], in experiment [8] and in [9]. Moreover, the AC50 in experiment [10] is 30.6 nM (active).
